Test results taken from PubChem BioAssay (NCI).
This is part of a sample that, as a whole, favours compounds with a hit. Of some 79,000 tested, about 15% had one in any assay. Unmarked numbers belong to inactive results. The source made the active and inactive calls. No stated cut-off is given here; in the data, active means growth inhibition above about 70%; inactive means the rest.

Experiments:
[1] = NCI Yeast Anticancer Drug Screen. Data for the rad50 strain (AID 155);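 further: 0% = growth of vehicle-only cultures of the same strain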; settings: S. cerevisiae rad50 strain growth inhibition, stronger effect = higher value
How it was run: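 Cells are treated with compound, grown, and their growth is then scored against vehicle-only cultures of the same repair-deficient yeast strain.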

[2] = NCI Yeast Anticancer Drug Screen. Data for the mec2-1 strain (AID 157); settings: S. cerevisiae mec2-1 strain, stronger effect = higher value
How it was run: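 Strain: mec2-1 (DNA repair/cell cycle alteration). Compound exposure, then growth measured; inhibition expressed relative to vehicle.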

[3] = NCI Yeast Anticancer Drug Screen. Data for the sgs1 mgt1 strain (AID 161);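 further: 0% = growth of cultures given vehicle only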; settings: S. cerevisiae sgs1 mgt1 strain, stronger effect = higher value
How it was run: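 Mutant yeast exposed to compound; growth scored against vehicle-only wells.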

[4] = NCI Yeast Anticancer Drug Screen. Data for the cln2 rad14 strain (AID 165);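 further: 0% = growth equal to vehicle treated cultures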; settings: S. cerevisiae cln2 rad14 strain, stronger effect = higher value
How it was run: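 Compounds are applied to the cln2 rad14 yeast strain, and growth is then compared with that of vehicle-treated cultures to give inhibition.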

[5] = NCI Yeast Anticancer Drug Screen. Data for the bub3 strain (AID 167); settings: S. cerevisiae bub3 mutant strain, stronger effect = higher value
How it was run: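 Part of a panel of yeast mutants defective in DNA damage repair or cell cycle regulation. Each strain is grown with compound, and inhibition is calculated relative to solvent-treated cultures.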

[6] = NCI Yeast Anticancer Drug Screen. Data for the mlh1 rad18 strain (AID 175); settings: S. cerevisiae mlh1 rad18 strain growth inhibition, stronger effect = higher value
How it was run: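 Read-out is yeast growth inhibition, calculated against vehicle-only controls. The compound was applied to a strain engineered with DNA damage repair alterations.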

[7] = at 5.0 µM (retest, dose inferred, filed as 0.5)
[8] = at 50.0 µM (retest, dose inferred, filed as 5.0)

Row | SMILES | growth inhibition [1, 7] | growth inhibition [1, 8] | growth inhibition ([1]; at 50.0 µM) | growth inhibition [2, 7] [%] | growth inhibition [2, 8] | growth inhibition ([2]; at 50.0 µM) | growth inhibition [3, 7] [%] | growth inhibition [3, 8] | growth inhibition ([3]; at 50.0 µM) | growth inhibition [4, 7] [%] | growth inhibition [4, 8] | growth inhibition ([4]; at 50.0 µM) | growth inhibition [5, 7] [%] | growth inhibition [5, 8] | growth inhibition ([5]; at 50.0 µM) | growth inhibition [6, 7] | growth inhibition [6, 8] | growth inhibition ([6]; at 50.0 µM)
1 | CCOC(=O)c1ccc(NP(=O)(Oc2ccccc2)Oc2ccccc2)cc1 | -4% | 49% | 64.8% | 18 | 75% (active) | 52.9% | -18 | 66% | 64.7% | -10 | 56% | 69.2% | -6 | 89% (active) | 59.5% | 24% | 88% (active) | 77.8% (active)
2 | Cc1ccc(S(=O)(=O)/N=[Se](\C)c2ccccc2)cc1 (stereo not given) | 16% | 94% (active) | 93.7% (active) | 11 | 95% (active) | 68.5% | 18 | 83% (active) | 90.7% (active) | -1 | 56% | 60.9% | 2 | 83% (active) | 80% (active) | 13% | 91% (active) | 87.4% (active)
3 | CCOP(=O)(OCC)/C(C#N)=C/c1ccc(Br)cc1 | -14% | 95% (active) | 92.3% (active) | -14 | 97% (active) | 94% (active) | -18 | 95% (active) | 92.8% (active) | -20 | 96% (active) | 91.6% (active) | 11 | 97% (active) | 91.8% (active) | -19% | 97% (active) | 92% (active)
4 | O=C(OCC(CCl)OC(=O)C(Cl)(Cl)Cl)C(Cl)(Cl)Cl (stereo not given) | 2% | -5% | 52.2% | 12 | 16% | 46.4% | -31 | -16% | 67% | 2 | 0% | 78.5% (active) | 1 | -4% | 55.3% | -30% | -53% | 54.8%
5 | CN(C=O)NC(=O)N(CCCl)N=O | 19% | 21% | 55.2% | 13 | 1% | 62.5% | 22 | 21% | -13.2% | 23 | 16% | 11.2% | 12 | 4% | -9.1% | 16% | 23% | -11.4%
6 | COc1cc(C2c3cc4c(cc3OC(N3CCOCC3)C2C)OCO4)cc(OC)c1OC (stereo not given) | 18% | 22% | -12.6% | 21 | 31% | -2.55% | -17 | -10% | -1.05% | 4 | 0% | 4.2% | 0 | -11% | 13.3% | 22% | 28% | 0.7%
7 | O=[As](O)(O)c1ccc(Cc2ccc([As](=O)(O)O)cc2)cc1 | 82% (active) | 100% (active) | 99.2% (active) | 62 | 100% (active) | 99.5% (active) | 26 | 99% (active) | 99% (active) | 59 | 99% (active) | 98.5% (active) | 66 | 100% (active) | 99.1% (active) | 78% (active) | 99% (active) | 99.2% (active)
8 | ClC1=C(Cl)C2(Cl)C(Cl)CC1(Cl)C2(Cl)Cl (stereo not given) | 0% | -1% | 62% | -5 | -1% | 40.5% | -3 | -24% | 68.5% | 0 | -9% | 70.2% (active) | 0 | 2% | 1.4% | 14% | 2% | 83.7% (active)
9 | CN(C)c1ccc(/C=C/c2cc3scc(-c4ccccc4)[n+]3c3ccccc23)cc1 | -2% | 87% (active) | 98.7% (active) | 4 | 99% (active) | 99.5% (active) | -1 | 99% (active) | 99.4% (active) | -3 | 98% (active) | 99% (active) | 18 | 97% (active) | 99% (active) | 14% | 99% (active) | 99.2% (active)
10 | O=[n+]1c2ccccc2n([O-])c2ccccc21.[Cl][Cu][Cl] | 90% (active) | 98% (active) | 99.1% (active) | 20 | 99% (active) | 99% (active) | 36 | 98% (active) | 99.2% (active) | 7 | 97% (active) | 97.6% (active) | -3 | 98% (active) | 97.7% (active) | 57% | 98% (active) | 99% (active)
